Measured values published in PubChem BioAssay AID1159580 (chemical genetic matrix, 2015).
“And” between values parts separate entries of the source, which are not always exact repeats. Identical values can stand only once. Out of some 5,500 compounds screened, about 2,000 (36%) were called active. Roughly 18% stayed inconclusive and do not appear here. The list shows a part of the results. A number with no mark means an inactive call. Cut-off read from the data, not from the text of the source: active = normalized growth mostly below about 0.91 (no sharp cut-off); inconclusive = no clear call, values can overlap the other calls; inactive = mostly above about 0.92.

Test: chemical genetic growth profiling, strain panel (AID 1159580);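 note: tested at 20 µM; growth read once vehicle control cultures reached saturation at 30 °C; 1 = growth at the plate median or of vehicle wells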
Details: S. cerevisiae deletion strains, growth OD

CC(C)=CCC1=C(O)c2ccccc2C(=O)C1=O
normalized growth (locus YAL013W, strain DEP1, stronger effect = lower value): 0.949 | normalized growth (locus YAL021C, strain ccr4, stronger effect = lower value): 0.748 (active) | normalized growth (locus YAL026C, strain drs2, stronger effect = lower value): 0.472 (active) | normalized growth (locus YAL030W, strain snc1, stronger effect = lower value): 0.799 (active) | normalized growth (locus YBL061C, strain skt5, stronger effect = lower value): 0.774 (active) | normalized growth (locus YBR009C, strain hhf1, stronger effect = lower value): 0.804 (active) | normalized growth (locus YBR021W, strain FUR4, stronger effect = lower value): 1.05 | normalized growth (locus YBR023C, strain chs3, stronger effect = lower value): 0.749 (active) | normalized growth (locus YBR171W, strain sec66, stronger effect = lower value): 0.707 (active) | normalized growth (locus YBR229C, strain ROT2, stronger effect = lower value): 0.963 | normalized growth (locus YBR231C, strain swc5, stronger effect = lower value): 0.718 (active) | normalized growth (locus YBR279W, strain paf1, stronger effect = lower value): 0.76 (active) | normalized growth (locus YCL011C, strain gbp2, stronger effect = lower value): 0.795 (active) | normalized growth (locus YCL016C, strain dcc1, stronger effect = lower value): 0.762 (active) | normalized growth (locus YCL029C, strain bik1, stronger effect = lower value): 0.899 (active) | normalized growth (locus YCL069W, strain vba3, stronger effect = lower value): 0.675 (active) | normalized growth (locus YCR088W, strain abp1, stronger effect = lower value): 0.799 (active) | normalized growth (locus YDL005C, strain med2, stronger effect = lower value): 0.759 (active) | normalized growth (locus YDL035C, strain GPR1, stronger effect = lower value): 0.97 | normalized growth (locus YDL040C, strain nat1, stronger effect = lower value): 0.843 (active) | normalized growth (locus YDL074C, strain BRE1, stronger effect = lower value): 0.994 | normalized growth (locus YDL101C, strain DUN1, stronger effect = lower value): 0.951 | normalized growth (locus YDL134C, strain PPH21, stronger effect = lower value): 0.958 | normalized growth (locus YDL185W, strain tfp1, stronger effect = lower value): 0.86 (active) | normalized growth (locus YDL192W, strain arf1, stronger effect = lower value): 0.896 (active) | normalized growth (locus YDR001C, strain nth1, stronger effect = lower value): 0.816 (active) | normalized growth (locus YDR069C, strain doa4, stronger effect = lower value): 0.719 (active) | normalized growth (locus YDR101C, strain arx1, stronger effect = lower value): 0.941 | normalized growth (locus YDR137W, strain rgp1, stronger effect = lower value): 0.328 (active) | normalized growth (locus YDR150W, strain NUM1, stronger effect = lower value): 0.934 | normalized growth (locus YDR159W, strain sac3, stronger effect = lower value): 0.549 (active) | normalized growth (locus YDR162C, strain NBP2, stronger effect = lower value): 0.872 | normalized growth (locus YDR195W, strain ref2): 0.976 | normalized growth (locus YDR297W, strain sur2, stronger effect = lower value): 0.832 (active) | normalized growth (locus YDR318W, strain mcm21, stronger effect = lower value): 0.902 (active) | normalized growth (locus YDR334W, strain swr1, stronger effect = lower value): 0.795 (active) | normalized growth (locus YDR335W, strain msn5, stronger effect = lower value): 0.514 (active) | normalized growth (locus YDR388W, stronger effect = lower value): 0.928 (active) | normalized growth (locus YDR392W, strain spt3, stronger effect = lower value): 0.703 (active) | normalized growth (locus YDR502C, strain sam2, stronger effect = lower value): 0.968 | normalized growth (locus YEL003W, strain gim4, stronger effect = lower value): 0.788 (active) | normalized growth (locus YEL037C, strain rad23, stronger effect = lower value): 0.825 (active) | normalized growth (locus YEL061C, strain CIN8 (second series), stronger effect = lower value): 0.799 (active) | normalized growth (locus YEL061C, strain CIN8, stronger effect = lower value): 0.932 | normalized growth (locus YER015W, strain faa2, stronger effect = lower value): 0.648 (active) | normalized growth (locus YER016W, strain bim1, stronger effect = lower value): 0.635 (active) | normalized growth (locus YER110C, stronger effect = lower value): 0.96 | normalized growth (locus YER111C, strain swi4, stronger effect = lower value): 0.564 (active) | normalized growth (locus YER155C, strain BEM2 (second series), stronger effect = lower value): 0.792 (active) | normalized growth (locus YER155C, strain BEM2, stronger effect = lower value): 0.962 | normalized growth (locus YER167W, strain BCK2, stronger effect = lower value): 0.956 | normalized growth (locus YFR010W, strain ubp6, stronger effect = lower value): 0.752 (active) | normalized growth (locus YGL078C, strain dbp3, stronger effect = lower value): 0.914 (active) | normalized growth (locus YGL086W, strain mad1, stronger effect = lower value): 0.879 (active) | normalized growth (locus YGL167C, strain pmr1, stronger effect = lower value): 0.0913 (active) | normalized growth (locus YGL173C, strain kem1, stronger effect = lower value): 0.745 (active) | normalized growth (locus YGL227W, strain vid30, stronger effect = lower value): 0.767 (active) | normalized growth (locus YGL240W, strain doc1, stronger effect = lower value): 0.924 | normalized growth (locus YGL248W, strain PDE1, stronger effect = lower value): 0.964 | normalized growth (locus YGL253W, strain hxk2, stronger effect = lower value): 0.592 (active) | normalized growth (locus YGR078C, strain PAC10, stronger effect = lower value): 0.986 | normalized growth (locus YGR135W, strain pre9, stronger effect = lower value): 0.953 | normalized growth (locus YGR229C, strain SMI1, stronger effect = lower value): 0.992 | normalized growth (locus YGR252W, strain gcn5, stronger effect = lower value): 1 | normalized growth (locus YHR013C, strain ard1, stronger effect = lower value): 0.904 | normalized growth (locus YHR027C, strain rpn1, stronger effect = lower value): 0.537 (active) | normalized growth (locus YHR030C, strain SLT2, stronger effect = lower value): 0.936 and 0.964 | normalized growth (locus YHR079C, strain IRE1 (second series), stronger effect = lower value): 0.941 | normalized growth (locus YHR079C, strain IRE1, stronger effect = lower value): 0.961 | normalized growth (locus YHR094C, strain hxt1, stronger effect = lower value): 0.96 | normalized growth (locus YHR129C, strain ARP1, stronger effect = lower value): 0.952 | normalized growth (locus YHR142W, strain chs7, stronger effect = lower value): 0.421 (active) | normalized growth (locus YHR200W, strain rpn10, stronger effect = lower value): 0.932 | normalized growth (locus YIL066C, strain RNR3, stronger effect = lower value): 0.965 | normalized growth (locus YIL073C, strain SPO22, stronger effect = lower value): 0.824 | normalized growth (locus YIL125W, strain kgd1, stronger effect = lower value): 0.93 (active) | normalized growth (locus YIR030C, strain dcg1, stronger effect = lower value): 0.945 | normalized growth (locus YJL092W, strain hpr5, stronger effect = lower value): 0.793 (active) | normalized growth (locus YJL095W, strain BCK1 (second series), stronger effect = lower value): 0.675 (active) | normalized growth (locus YJL095W, strain BCK1, stronger effect = lower value): 0.944 and 0.936 | normalized growth (locus YJL115W, strain asf1, stronger effect = lower value): 0.861 (active) | normalized growth (locus YJL129C, strain trk1, stronger effect = lower value): 0.554 (active) | normalized growth (locus YJL134W, strain LCB3, stronger effect = lower value): 0.95 | normalized growth (locus YJL154C, strain vps35, stronger effect = lower value): 0.815 (active) | normalized growth (locus YJL164C, strain tpk1, stronger effect = lower value): 0.775 (active) | normalized growth (locus YJL166W, strain qcr8, stronger effect = lower value): 0.714 (active) | normalized growth (locus YJL168C, strain set2, stronger effect = lower value): 0.95 | normalized growth (locus YJL187C, strain SWE1 (second series), stronger effect = lower value): 0.957 | normalized growth (locus YJL187C, strain SWE1, stronger effect = lower value): 0.789 (active) | normalized growth (locus YJR043C, strain POL32, stronger effect = lower value): 1.04 | normalized growth (locus YJR066W, strain TOR1, stronger effect = lower value): 0.875
